Test results published in the supplement of paper PMC7156485.
± gives the standard deviation of the averaged measurements.

Experiments:
Details in all cases: concentration: 10 µM; 24 h
HCC1569 [1] = test: cell number relative to DMSO (% of DMSO); higher = more cells (less growth inhibition / toxicity)
In short: (§1)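 Compounds were applied at 10 µM for 24 h at 37 °C, in triplicate, to HCC1569 and TDF cells. The cells were then fixed and stained for H1.0, and nuclei were counterstained with DAPI. Nuclear H1.0 intensity or cell number is reported relative to the plate control as a percent, taking the median of replicates. Smoothing for positional effects was applied to HCC1569 values only.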

TDF [2] = test: as above
In short: as §1

TDF [3] = test: H1.0 immunofluorescence intensity relative to DMSO (% of DMSO); higher = stronger H1.0 induction, active = 120 or more
In short: as §1

HCC1569 [4] = test: H1.0 immunofluorescence intensity relative to DMSO (% of DMSO); higher = stronger H1.0 induction, active = 140 or more
In short: as §1
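Wherever H1.0 immunofluorescence intensity relative to DMSO is given: TDF is a line of transformed human dermal fibroblasts of mesenchymal origin.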
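Wherever cell number relative to DMSO is given: TDF denotes transformed human dermal fibroblasts of mesenchymal origin.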

SMILES | cell number (HCC1569 [1]) | cell number (TDF [2]) | H1.0 immunofluorescence intensity (TDF [3]) | H1.0 immunofluorescence intensity (HCC1569 [4])
COC1=C(OC)C(=O)C(=C2C(C)=C(C(=O)O)NC(c3ccc4c(n3)C(=O)C(N)=C(OC)C4=O)=C2N)C=C1 [Streptonigrin] | 41.2 | 5.53 | 171 (active) | 128 (inactive)
CC1(C(=O)O)C2CCC(O2)C1(C)C(=O)O (stereo unspecified) [Cantharidic Acid] | 19.6 | 13.6 | 239 (active) | 180 (active)
CC12NC(Cc3ccccc31)c1ccccc12.O=C(O)C=CC(=O)O (single isomer, unassigned; (+)) [(+)-MK-801 hydrogen maleate] | 103 | 99 | 98.6 (inactive) | 89.3 (inactive)
CCCCCC=CC=CC(CCCCCCCC(=O)O)OO (stereo unspecified) | 101 | 94 | 100 (inactive) | 94.9 (inactive)
Cl.NC(=O)c1ccc(OCC(O)CN2CC=C(c3ccc(F)cc3)CC2)cc1 (stereo unspecified) | 105 | 107 | 96.4 (inactive) | 106 (inactive)
CN1CC(NS(=O)(=O)N(C)C)CC2c3cccc4c3c(cn4C)CC21 (stereo unspecified) [Mesulergine] | 100 | 103 | 93.4 (inactive) | 120 (inactive)
NC(Cc1ccc(N(CCCl)CCCl)cc1)C(=O)O (stereo unspecified) [Melphalan] | 86.3 ± 3.1 | 69.2 ± 5.8 | 104 (inactive) | 96.1 (inactive)
CC(N)C(O)c1ccccc1 (stereo unspecified) [Phenylpropanolamine] | 102 | 94 | 100 (inactive) | 99.8 (inactive)
CC(C)C1(NC(=O)C2C=C3c4cccc5[nH]cc(c45)CC3N(C)C2)OC2(O)C3CCCN3C(=O)C(Cc3ccccc3)N2C1=O (stereo unspecified) [Ergocristine] | 102 | 109 | 92.8 (inactive) | 90.3 (inactive)
NC(C(=O)O)c1cc(=O)[nH]o1 (racemic) | 104 | 103 | 92.2 (inactive) | 92.6 (inactive)
C[N+](C)(C)CC#CCOC(=O)Nc1cccc(Cl)c1.[Cl-] | 103 | 99.2 | 94.4 (inactive) | 87.7 (inactive)
COc1ccc2c(c[n+](C)c3c4cc5c(cc4ccc23)OCO5)c1OC.[Cl-] [Chelerythrine] | 114 | 17.4 | 139 (active) | 96.2 (inactive)
O=C1NC(=O)c2c1c1c3ccccc3[nH]c1c1[nH]c3ccccc3c21 | 98.8 | 126 | 79.9 (inactive) | 127 (inactive)
CC1=CC2c3cccc4[nH]cc(c34)CC2N(C)C1 (stereo unspecified) [Agroclavine] | 100 | 103 | 95.3 (inactive) | 98.1 (inactive)
Cl.O=C(CCCN1CCC2(CC1)C(=O)N(CCc1ccc(N=C=S)cc1)CN2c1ccccc1)c1ccc(F)cc1 [N-(p-Isothiocyanatophenethyl)spiperone hydrochloride] | 82.7 | 74 | 128 (active) | 149 (active)
CC(N)c1cccc(Cl)c1Cl.Cl (racemic) | 100 | 94.2 | 102 (inactive) | 101 (inactive)
CCC(C)C1OC2(C=CC1C)CC1CC(CC=C(C)C(OC3CC(OC)C(OC4CC(OC)C(O)C(C)O4)C(C)O3)C(C)C=CC=C3COC4C(O)C(C)=CC(C(=O)O1)C34O)O2 (stereo unspecified) [Abamectin] | 101 | 94.4 | 101 (inactive) | 103 (inactive)
COc1ccc2c(c1)=NC1=C(C)NCCC=21 [Harmaline] | 99.3 | 103 | 97.5 (inactive) | 93.9 (inactive)
CCC(C)C(=O)OC1C(O)C2C(CN3CC(C)CCC3C2(C)O)C2CC34OC5(O)C(OC(=O)C(C)(O)C(C)O)CCC3(C)C5C(OC(C)=O)C(OC(C)=O)C4C21O (stereo unspecified) [Protoveratrine B] | 104 | 97.9 | 106 (inactive) | 93.2 (inactive)
CC(Cc1ccc2c(c1)OC(C(=O)[O-])(C(=O)[O-])O2)NCC(O)c1cccc(Cl)c1.[Na+].[Na+] (stereo unspecified) | 97.5 | 106 | 88.7 (inactive) | 95.9 (inactive)
CCCC[N+]1(C)C2CC(OC(=O)C(CO)c3ccccc3)CC1C1OC12.[Br-] (stereo unspecified) [Scopolamine N-butylbromide] | 99.1 | 111 | 93.6 (inactive) | 88.1 (inactive)
Cl.Oc1ccc2c3c1OC1c4[nH]c5ccccc5c4CC4(O)C(C2)N(CC2CC2)CCC314 (stereo unspecified) [Naltrindole.HCl] | 103 | 99.3 | 93.2 (inactive) | 107 (inactive)
Br.CN1C2CC(OC(=O)C(CO)c3ccccc3)CC1C(O)C2 (stereo unspecified) [Anisodamine] | 104 | 102 | 101 (inactive) | 94.6 (inactive)
O=c1[nH]c2ccccc2n1CCCN1CCC(n2c(=O)[nH]c3cc(Cl)ccc32)CC1 [Domperidone] | 97.7 | 98.7 | 94.7 (inactive) | 109 (inactive)
Cl.O=c1[nH]oc2c1CCNC2 [THIP hydrochloride] | 100 | 112 | 94 (inactive) | 86.1 (inactive)

SMILES | cell number (HCC1569 [1]) | cell number (TDF [2]) | H1.0 immunofluorescence intensity (TDF [3]) | H1.0 immunofluorescence intensity (HCC1569 [4])
Cl.O=C(O)Cc1cnc[nH]1 [Imidazole-4-acetic acid hydrochloride] | 105 | 107 | 93 (inactive) | 93.3 (inactive)
CC(C)=CCCC1(C)C=Cc2c(O)c3c(c(CC=C(C)C)c2O1)OC12C(=CC4CC1C(C)(C)OC2(CC=C(C)C(=O)O)C4=O)C3=O (stereo unspecified) [Gambogic acid] | 14.1 | 10.6 | 148 (active) | 58.8 (inactive)
NC(Cn1cc(I)c(=O)[nH]c1=O)C(=O)O (stereo unspecified) [S-5-Iodowillardiine] | 107 | 107 | 91.2 (inactive) | 111 (inactive)
CNC(=O)Oc1ccc2c(c1)C1(C)CCN(C)C1N2C (stereo unspecified) [Physostigmine] | 104 | 104 | 102 (inactive) | 94.1 (inactive)
CC=C(C)C(=O)OC1CCC2(C)C3CCC4C5(O)CC(O)C6(O)C(CN7CC(C)CCC7C6(C)O)C5(O)CC42OC13O (stereo unspecified) [Cevadine] | 99.9 | 99.4 | 96.4 (inactive) | 93 (inactive)
CCCCCC=CCC=CCC=CC=CC(CCCC(=O)O)OO (stereo unspecified) | 101 | 100 | 98.5 (inactive) | 106 (inactive)
CN1[C@@H]2CC[C@H]1C[C@@H](OC(=O)[C@H](CO)c1ccccc1)C2 [L-Hyoscyamine] | 100 | 117 | 95 (inactive) | 96.2 (inactive)
CCN1CC2(OC(=O)c3ccccc3NC(C)=O)CCC(OC)C34C1C(CC23)C1(O)CC(OC)C2CC4C1(O)C2OC (stereo unspecified) [Lappaconitine] | 107 | 103 | 100 (inactive) | 94.3 (inactive)
CCCCCCCCCCCCCCCCOCC(COP(=O)([O-])OCC[N+](C)(C)C)OC(C)=O (stereo not drawn) [Enantio-PAF C16] | 100 | 106 | 93.7 (inactive) | 94 (inactive)
COc1ccc2c(c1)C(=Cc1cnc[nH]1)C(=O)N2 | 72.4 | 49.2 | 98.1 (inactive) | 107 (inactive)
O=C1C=C2C=CC3CC2(O1)C1CCCCN31 (stereo unspecified) [Securinine] | 87.8 | 76.4 | 102 (inactive) | 99.9 (inactive)
NC(N)=NOCC[C@H](N)C(=O)O.O=S(=O)(O)O [L-Canavanine sulfate] | 101 | 81.3 | 107 (inactive) | 107 (inactive)
CC1=C(O)C(=O)C2OC2C1=O (single isomer, unassigned; (-)) | 80 | 98.1 | 96.7 (inactive) | 117 (inactive)
CN(C)C(=O)C(CCN1CCC(O)(c2ccc(Cl)cc2)CC1)(c1ccccc1)c1ccccc1.Cl [Loperamide hydrochloride] | 84.8 | 88.6 | 102 (inactive) | 122 (inactive)
COC1C(O)C(C)OC(OC2C(Oc3cccc4c(O)c5c(=O)oc6ccc(C)c7c(=O)oc(c34)c5c67)OC(C)C(O)C2O)C1O (stereo unspecified) [Chartreusin] | 105 | 99.3 | 100 (inactive) | 108 (inactive)
C=CC1CN2CCC1CC2C(O)c1ccnc2ccccc12 (single isomer, unassigned; (+)) [(+)-Cinchonine] | 101 | 106 | 98.9 (inactive) | 91.1 (inactive)
C[N+]1(C)CCOC(O)(c2ccc(-c3ccc(C4(O)C[N+](C)(C)CCO4)cc3)cc2)C1.[Br-].[Br-] (stereo unspecified) [Hemicholinium-3] | 100 | 106 | 92 (inactive) | 87.8 (inactive)
COC(=O)c1cc2c(cn1)[nH]c1ccccc12 [Methyl beta-carboline-3-carboxylate] | 98.8 | 105 | 90.1 (inactive) | 95.3 (inactive)
CC(=O)N1N=C(c2ccc(N)cc2)c2cc3c(cc2C[C@H]1C)OCO3 | 95.4 | 103 | 106 (inactive) | 95.8 (inactive)
CCN(CC)C(=O)NC1C=C2c3cccc4[nH]cc(c34)CC2N(C)C1 (stereo not drawn) [S-(-)-Lisuride] | 101 | 105 | 95.5 (inactive) | 93.6 (inactive)
CN(C)C(=O)Oc1cc(OC(=O)N(C)C)cc(C(O)CNC(C)(C)C)c1.Cl (stereo unspecified) | 104 | 104 | 91.4 (inactive) | 101 (inactive)
CC1OC(C[N+](C)(C)C)CS1.[I-] (stereo unspecified) [OXA-22 iodide] | 99.8 | 116 | 97.2 (inactive) | 95.2 (inactive)
CCCC(=O)OC1C(C)C2(O)C(C=C(CO)CC3(O)C(=O)C(C)=CC32)C2C(C)(C)C12OC(=O)CCC (stereo unspecified) [Phorbol 12,13-dibutyrate] | 89.5 | 74.2 | 123 (active) | 157 (active)
COC(=O)N1CCN(C(=O)Cc2ccc(Cl)c(Cl)c2)C(CN2CCCC2)C1.O=C(O)C=CC(=O)O (stereo unspecified) | 100 | 102 | 97.7 (inactive) | 95.7 (inactive)
